# Experimental data as given in PubChem BioAssay AID2685 (National Center for Advancing Translational Sciences (NCATS), 2010).
# The campaign covered roughly 320,000 compounds. About 2,100 (0.66%) were called active. Not shown: some 53% with an inconclusive outcome. The sample holds actives, similar compounds and a random draw of the others, so the mix is not that of the screen. Calls follow the shape of the dose curve; as a rule, active = well fitted inhibition curve with a large enough effect in the signal ratio, with a control signal flat (not every such curve was filed as active); inconclusive = small, poorly fitted or top-dose-only effect, or effect the other way, or a change in a side signal; inactive = flat fitted curve, though single readings scatter; the % refers to the signal ratio.
# Experiment: qHTS Assay for Lipid Storage Modulators in Drosophila S3 Cells;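 as to cell number change: cells counted by Cell Tracker Red CMTPX staining in the red channel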; as to lipid storage change, negative = inhibition: % is scaled to controls: 0 for no effect and ±100 for the full control effect
# Details: BODIPY lipid droplet fluorescence, 18-24 h, cells fed with added oleic acid; cell number change: measured here: cell count max response; series mostly up to 46.1 µM
# Procedure, shortened: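 Drosophila S3 cells got compounds at several concentrations plus oleic acid (400 uM solution). Laser-scanning cytometry with 488 nm excitation read lipid droplets at 500-530 nm and cells at 575-640 nm. Percent activity was relative to 20 uM Triacsin C.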
# Potency is read from the fitted curve at half-maximal effect.
Compound,Potency,cell number change [%],"lipid storage change, negative = inhibition"
CCCCn1c(SCC(=O)N2CCc3ccccc32)nnc1-c1ccncc1,inactive,-7.69,–
Cc1ccc(C)n1NC(=O)c1cccc(Cl)c1,20.6 µM (active),–,–
O=C(Nc1ccc(OC(F)F)cc1)c1ncc(Cl)c(Cl)c1Cl,inactive,21.1,–
O=C(CCN1CCN(CCO)CC1)Nc1ccc(Br)cc1,inactive,0.964,–
Cc1nc(-c2ccc(S(=O)(=O)Nc3cc(S(=O)(=O)N(C)C)ccc3C)s2)cs1,inactive,1.19,–
O=C(Cc1ccc(Br)cc1)Nc1cccc(S(=O)(=O)N2CCOCC2)c1,inactive,-12.5,–
CC(OC(=O)CCCc1nc2ccccc2s1)C(N)=O (centres undefined),23.1 µM (active),18.5,–
O=C(CNC(=O)c1ccccc1)OCc1cccc([N+](=O)[O-])c1,inactive,-2.11,–
CN(C)C(=O)C(OC(=O)c1ccc2ccccc2n1)c1ccccc1 (centres undefined),inactive,16.5,–
O=c1oc(-c2ccccc2Br)nc2ccccc12,inactive,-5.52,–
CCCCCCCCOC(=O)C[N+](C)(C)C/C=C(/C)Cl,inactive,5.17,–
COC(=O)Nc1ccc(S(=O)(=O)N2CCN(c3ccc(F)cc3)CC2)cc1,inactive,–,–
COC(=O)CCN(c1ccccc1)S(=O)(=O)c1cc(-c2cc(C)no2)ccc1OC,inactive,–,–
CCN(CC)c1ccc(/C=C(\C#N)C(=O)c2ccc(Br)cc2)cc1,25.9 µM (active),–,–
CCN(C(=O)CSc1nc2ccc(OC)cc2[nH]1)C1CCS(=O)(=O)C1 (centres undefined),inactive,–,–
CC(=O)COc1ccc2c(-c3ccccc3)cc(=O)oc2c1C,inactive,-1.68,–
CCOc1ccccc1NC(=O)Cn1c(=O)oc2cc(Cl)ccc21,inactive,6.12,–
Cc1cccc(NC(=O)CS(=O)(=O)c2cn(C)c3ccccc23)c1C,inactive,–,–
O=C(NCc1ccncc1)C1CCN(S(=O)(=O)c2ccc(F)cc2)CC1,inactive,1.32,–
O=C(c1ccc(NS(=O)(=O)c2cccc([N+](=O)[O-])c2)cc1)N1CCCCCC1,inactive,-11.1,–
O=C(NCc1ccc(F)cc1)C1CC(=O)N(CCc2ccccc2)C1 (centres undefined),inactive,15.8,–
c1ccc(CNc2ncnc3sccc23)cc1,16.4 µM (active),-15.5,–
Cc1ccc(OCCSc2ncnc3sc(C)c(C)c23)cc1C,inactive,-4.8,–
Cc1ccc(N/C(CSC(N)=O)=N/S(=O)(=O)c2ccccc2)cc1,16.4 µM (active),–,–

Compound,Potency,cell number change [%],"lipid storage change, negative = inhibition"
Cc1cc(-c2ccc(S(=O)(=O)N3CCN(c4ccc(F)cc4)CC3)s2)on1,inactive,5.9,–
COc1ccc(CCNC(=O)CCCN2C(=O)c3ccccc3C2=O)cc1OC,inactive,10.1,–
COc1ccc(N2CCN(C(=O)CN3C(=O)NC4(CCCCCC4)C3=O)CC2)cc1,5.8 µM (active),-6.83,–
Cc1ccc(OCC(=O)NNC(=O)c2cccnc2)cc1C,inactive,0.125,–
COc1cc(-c2cc(-c3ccc(N)cc3)[nH]c(=O)c2C#N)cc(OC)c1OC,inactive,28,–
O=C(CN1C(=O)NC2(CCc3ccccc32)C1=O)c1ccccc1 (centres undefined),inactive,29.9,–
O=C(Cn1c(=O)c2cccn2c2ccccc21)NCCc1ccc(Cl)cc1,inactive,23.3,–
Cc1cc(=O)[nH]c(SCC(=O)Nc2nc3c(s2)CCCC3)n1,inactive,12.9,–
Cc1cccc(NC(=O)CN2C(=O)N/C(=C\c3ccc(-c4cccc(C(=O)O)c4)o3)C2=O)c1,inactive,-0.725,–
CCc1cccc(NC(=O)c2sc3nc4n(c(=O)c3c2C)CCC4)c1,5.8 µM (active),-22.1,–
Cc1ccc(C)c(Cn2c3ccccc3c3cnn(CC(=O)NCc4ccccn4)c(=O)c32)c1,inactive,21.8,–
COC(=O)c1cc(OC)c(OC)c(OC)c1NC(=O)c1ccc(S(=O)(=O)N(C)C)cc1,inactive,-4.59,–
Cc1ccc(CS(=O)(=O)CC(C)(O)c2ccccc2)cc1 (centres undefined),inactive,15.3,–
CN(C)c1ccc(/C=C2\SC(=O)N(CC(O)Cn3c4ccccc4c4ccccc43)C2=O)cc1 (centres undefined),inactive,1.42,–
O=C1NC(=S)N/C1=C/c1ccc(Oc2ccc(C(F)(F)F)cc2[N+](=O)[O-])c(Cl)c1,inactive,-6.9,–
CCCCn1c(=O)[nH]c(=O)c2c1nc(-c1ccc(-c3ccccc3)cc1)n2C,3.66 µM (active),-2.7,–
Cc1ccc(C)c(NC(=O)C2CCCN2S(=O)(=O)c2ccc3c(c2)n(C)c(=O)c(=O)n3C)c1 (centres undefined),inactive,7.23,–
COc1ccc(C(=O)NCCNc2nc3ccc(C)cc3cc2C#N)cc1OC,inactive,–,–
CCCCN(CC)C(=O)c1n[nH]c(=O)c2ccccc12,29.1 µM (active),-6.59,–
Cc1ccc(C(=O)Nc2cccc(C(F)(F)F)c2)cc1Nc1ncnc2nc[nH]c12,inactive,-0.327,–
CCOC(=O)[C@@H]1[C@H]2COc3ccccc3[C@@H]2N2C(=O)N(c3ccc(F)cc3)C(=O)[C@@]12C,inactive,-1.5,–
CC(=O)Nc1ccc(C(=O)NC(CC(=O)O)c2ccc(Cl)cc2)cc1 (centres undefined),20.6 µM (active),-19.4,–
COc1ccc(/C=C2\N=C(c3ccccc3)N(c3ccc(C(=O)O)cc3)C2=O)cc1OC,inactive,–,–
CCc1nc2ccc(C(=O)NCc3ccc(C)o3)cc2nc1CC,inactive,-3.07,–

Compound,Potency,cell number change [%],"lipid storage change, negative = inhibition"
CC1CN(C(=O)c2ccc(COc3ccccc3Br)o2)CC(C)O1 (centres undefined),inactive,21.6,–
O=S(=O)(/N=C(/c1ccc(F)cc1)N1CCCCC1)c1ccc(Cl)cc1,inactive,-6.48,–
CCOC(=O)/C(=C\c1cccc(O)c1)c1nc2sc(C)c(C)c2c(=O)[nH]1,20.6 µM (active),-21.1,–
Cc1nc2c(sc(=S)n2Cc2ccco2)c(=O)n1CC(=O)Nc1ccc(F)cc1,16.4 µM (active),20.2,–
C/C(N)=C(/C#N)C(=O)CSc1nnc(-c2ccc3c(c2)OCO3)o1,inactive,22.5,–
Cc1coc(=N)n1CC(=O)c1ccc(Cl)cc1,inactive,10.4,–
COCC(C)N1CCC(n2nccc2NC(=O)c2ccc3c(c2)OCO3)CC1 (centres undefined),inactive,11.7,–
CCCN(CCC)CCCNC(=O)c1cn(CC)c2ccc(S(=O)(=O)N3CCOCC3)cc2c1=O,inactive,5.34,–
COc1ccc(OC)c(N=CC2=C(O)CC(C)(C)CC2=O)c1,inactive,25.1,–
CCN=C1SC(C(=O)Nc2cccc(C)c2)CC(=O)N1CC (centres undefined),inactive,-13.5,–
O=C(CN1C(=O)S/C(=C\c2ccccc2F)C1=O)NC1C=CS(=O)(=O)C1 (centres undefined),inactive,-3.44,–
NS(=O)(=O)c1ccc(CNc2ncnc3sccc23)cc1,inactive,-15.1,–
COc1ccc(C(=O)NNC(=O)COc2ccc(Cl)cc2)c(OC)c1,inactive,4.95,–
Cc1ccc2c(c1)COc1c3ccc(C(=O)N4CCCCC4)cc3nn1-2,inactive,-6.37,–
CCCOc1ccc(/C=C/c2[nH]c(=O)[nH]c(=O)c2[N+](=O)[O-])cc1OCC,inactive,-5.22,–
CCO[C@H]1OC(C(=O)N2CCN(Cc3ccccc3)CC2)=C[C@@H](C2CCCCC2)[C@@H]1CCCO,20.6 µM (active),-29.1,–
CCOC(=O)c1ccc(N2C(=O)c3n[nH]c(C)c3C2c2ccc(OC)cc2)cc1 (centres undefined),inactive,-20.7,–
COc1ccc(Cl)cc1NC(=S)NC(=O)c1ccco1,inactive,1.24,–
COc1cc2ccccc2cc1C(=O)NC(=S)Nc1cccc(C(=O)O)c1,inactive,12.5,–
O=C(O)C1CCCN1S(=O)(=O)c1ccccc1 (centres undefined),inactive,14,–
COc1ccccc1NC(=O)c1ccc2nsnc2c1,3.66 µM (active),21.1,–
CC(C)(C)NC(=O)CN(C(=O)CCN1CCCc2ccccc21)C(C)(C)C,14.6 µM (active),–,–
O=C(Nc1ccccc1C(=O)NCCCN1CCOCC1)c1ccc(Cl)cc1,inactive,1.08,–
Cc1ccc(S(=O)(=O)NC(C(=O)N2CCOCCOCCOCCOCC2)C(C)C)cc1 (centres undefined),inactive,-9.21,–

Compound,Potency,cell number change [%],"lipid storage change, negative = inhibition"
CCC(Sc1nc2ccc(C)cc2[nH]1)C(=O)O (centres undefined),14.6 µM (active),14.5,–
COCc1c(C(=O)N/N=C/c2c[nH]c3ccccc23)nnn1-c1nonc1N,0.164 µM (active),-1.35,–
CCOc1ccccc1N=C1SC(CC(=O)Nc2ccc(OC)cc2OC)C(=O)N1CCC1=CCCCC1 (centres undefined),25.9 µM (active),-18.8,–
CC(=O)Nc1ccc(S(=O)(=O)N2CCCN(S(=O)(=O)c3ccc(C)cc3)CC2)cc1,inactive,-14.2,–
CC(OC(=O)CNC(=O)c1ccc(Cl)cc1)C(=O)NC1CCCCC1C (centres undefined),–,3.37,-18.8% [at 0.0737 µM] (inactive)
Cc1cc(C)n(-c2nnc(C)c(=O)[nH]2)n1,inactive,–,–
Cc1ccc(-c2nnc(SCC#N)n2N)cc1,inactive,6.27,–
CCN(Cc1ccccc1)S(=O)(=O)c1ccc(C(=O)N(CCCN(C)C)c2nc3cc(OC)ccc3s2)cc1,inactive,7.95,–
CCc1ccc(S(=O)(=O)Nc2ccncc2)cc1,inactive,-6.32,–
COC(=O)c1ccc2c(c1)C(C)(C)C(/C=C/c1ccc(O)cc1)=[N+]2C,5.17 µM (active),1,–
COc1ccc(OCCNC(=O)c2ccccc2OCC(=O)N2CCCCC2)cc1,inactive,-14.3,–
O=C(Cn1cnc2ccccc2c1=O)NCCC(=O)Nc1ccccc1C(F)(F)F,0.0651 µM (active),-3.75,–
O=C(N/N=C/c1ccco1)C12CC3CC(CC(C3)C1)C2,inactive,-15.4,–
Cc1ccc(NC(=O)CCc2c(C)[nH]c(=O)c(C#N)c2C)cc1,inactive,16.2,–
CCCC(O)(CCC)C(=O)NN(C(=O)OC)c1ccccc1,inactive,12.3,–
CCOc1ccc(Cl)cc1S(=O)(=O)N1CCCC1,inactive,23.3,–
O=S(=O)(c1ccccc1)N1CCN(S(=O)(=O)c2ccc(F)cc2)CC1,inactive,-2.92,–
COc1cc(C(=O)NC(C)c2ccc(S(N)(=O)=O)cc2)ccc1OCC(=O)N1CCOCC1 (centres undefined),inactive,9.66,–
C/C(=N\NC(=O)c1cccc([N+](=O)[O-])c1)c1cccc(NC(=O)C2CC2)c1,inactive,-1.94,–
CC(=O)OCC1=C(C(=O)O)N2C(=O)C(NC(=O)c3ccc(COc4ccc(Cl)cc4)o3)C2SC1 (centres undefined),inactive,12.1,–
COc1ccccc1CNS(=O)(=O)c1c(C)[nH]c(C)c1C(=O)N1CCCC1,inactive,–,–
